Screen size: about 13,000 compounds; about 3,200 (25%) showed an effect of 50% or more. Some of the results follow.
Each molecule was assayed on P. falciparum stage V gametocytes. Details: 48 h, 5 µM; inhibitor.
Parameters: BacTiter-Glo ATP luminescence viability of purified stage V gametocytes in 384-well plates, per cent inhibition versus DMSO

Which “% Inhibition” value does the source give for `CCN(CC)CCN(Cc1ccc(-c2ccc(Cl)cc2)cc1)C(=O)Cn1c(CCc2cccc(F)c2F)nc(=O)c2ccccc21` [TCMDC-141054] here?
Its value is 39.4%.

How did the “% Inhibition” value turn out when `CN1CCCN(Cc2ccc(-c3ccc(NC(=O)c4cccc(C#N)c4)cc3)cc2)CC1` [TCMDC-132594] was run?
The value was -1.455%.

How did the “% Inhibition” value turn out when `O=C(Nc1cccc(C(F)(F)F)c1)NC1CCN(c2ccnc3cc(Cl)ccc23)C1` (stereo not drawn) [TCMDC-133406] was run?
The value was -28.21%.

How did the “% Inhibition” value turn out when `Cc1ccc(NC(=O)Nc2ccc(Cl)c(C(F)(F)F)c2)cc1-c1ccc(C(=O)Nc2ccncc2)cc1` [TCMDC-133700] was run?
The value was -87.03%.

How did the “% Inhibition” value turn out when `CC(=O)Nc1cc(C(=O)Nc2cccc(-c3csc(-c4nc5ccccc5[nH]4)c3)c2)ccc1C` [TCMDC-132397] was run?
Its value is -24.51%.

`Fc1ccc2nc(-c3ccc(-c4ccc(CNCCc5cccnc5)cc4)s3)[nH]c2c1` [TCMDC-132875] was tested. Which “% Inhibition” value did it give?
Its value is -31.32%.

`Cc1ccc(-n2c(Sc3ncnc4sccc34)nnc2N2CCCC2)cc1` [TCMDC-125247] was tested. Which “% Inhibition” value did it give?
The value was 65.97%.

How did the “% Inhibition” value turn out when `O=S(=O)(c1ccc(OCc2ccc(Cl)cc2)cc1)c1cc2c(cc1OCc1ccccc1)CCN(C1CCC1)CC2` [TCMDC-135998] was run?
The value was 60.24%.

Which “% Inhibition” value does the source give for `Cc1cccc2nc(-c3ccc(-c4ccc(C(=O)NCCN5CCCC5)cc4)s3)[nH]c12` [TCMDC-132316] here?
The value was 46.47%.

`Nc1cc(-c2ccc(Br)cc2O)nc2ccccc12` [TCMDC-138932] was tested. Which “% Inhibition” value did it give?
The value was 61.65%.

With `O=S1(=O)NCc2ccc(Nc3nccc(Nc4ccc5c(cnn5Cc5ccccc5)c4)n3)cc21` [TCMDC-138840] as the molecule, how does the “% Inhibition” value read?
Its value is -68.79%.

How did the “% Inhibition” value turn out when `O=C(Nc1cccc(-c2ccc(-c3nc4ccc(F)cc4[nH]3)cc2)c1)c1ccoc1` [TCMDC-136843] was run?
Its value is -15.37%.

Which “% Inhibition” value does the source give for `O=C(/C=C/c1ccc(Cl)cc1)NCCCCCN1CCCC(C(=O)Nc2ccc(F)c(Cl)c2)C1` (stereo not drawn) [TCMDC-136113] here?
Its value is 4.941%.

`CN1CCN(c2ccnc3ccc(NC(=O)Nc4cccc(C#N)c4)cc23)CC1` [TCMDC-139323] was tested. Which “% Inhibition” value did it give?
Its value is 13.5%.

Which “% Inhibition” value does the source give for `Cc1cc(NC2CCCC2)nc(Nc2ccccc2F)n1` [TCMDC-133463] here?
Its value is -1.86%.

With `CN1CCCN(c2ccnc3cc4c(cc23)N(C(=O)c2ccccc2Cl)CC4)CC1` [TCMDC-140239] as the molecule, how does the “% Inhibition” value read?
Its value is 27.46%.

For `Cn1nc(-c2ccc(NC(=O)Nc3cc(C(F)(F)F)ccc3F)cc2)c2cnc(NCCc3cnc[nH]3)nc21` [TCMDC-141621], which “% Inhibition” value is on record?
The value was 12.4%.

How did the “% Inhibition” value turn out when `Cc1ccc(/C=C/C(=O)NC2CCC(N3CCC(c4ccccc4C)CC3)CC2)cc1C` (stereo not drawn) [TCMDC-133526] was run?
Its value is -66.55%.

With `CCOC(=O)c1ccc(-n2c(C)cc(C=C3SC(=Nc4ccccc4)N(C4CCCC4)C3=O)c2C)cc1` [TCMDC-125697] as the molecule, how does the “% Inhibition” value read?
Its value is -3.505%.

With `O=C(Nc1cccc(CN2CCCN(Cc3cccnc3)CC2)c1)c1cc2ccccc2s1` [TCMDC-141868] as the molecule, how does the “% Inhibition” value read?
Its value is 50.41%.

With `COc1cc2sc(=NC(=O)c3cccc([N+](=O)[O-])c3)n(C)c2cc1OC` [TCMDC-123526] as the molecule, how does the “% Inhibition” value read?
The value was 16.54%.

How did the “% Inhibition” value turn out when `NC1CCN(Cc2cccc(-c3ccc(-c4nc5ccccc5[nH]4)cc3)c2)C1` (stereo not drawn) [TCMDC-133846] was run?
The value was 28.29%.

`O=C(COc1ccc(Cl)cc1)N1CCC(CN2CCC(c3c[nH]c4ccccc34)CC2)CC1` [TCMDC-139943] was tested. Which “% Inhibition” value did it give?
The value was -35.41%.

For `N#Cc1ccc2c(c1)CCN(CCC1CCC(NC(=O)c3cc4ccccc4[nH]3)CC1)CC2` (stereo not drawn) [TCMDC-139633], which “% Inhibition” value is on record?
Its value is -57.67%.

For `O=C(/C=C/c1ccccc1Cl)NC1CCC(CN2CCC(c3c[nH]c4ccncc34)CC2)CC1` (stereo not drawn) [TCMDC-140110], which “% Inhibition” value is on record?
The value was 79.76%.

How did the “% Inhibition” value turn out when `O=C(Nc1ccc(Oc2ccccc2)cc1)N1CCC(CCN2CCC(c3c[nH]c4ccccc34)CC2)CC1` [TCMDC-140190] was run?
Its value is 106%.

How did the “% Inhibition” value turn out when `COc1cc2nc(NCCc3cccc(Cl)c3)nc(NCc3ccccc3)c2cc1OC` [TCMDC-135266] was run?
Its value is 90.56%.

`Oc1cc2c(cc1CN1CCN(Cc3ccc(Cl)s3)CC1)CCC2` [TCMDC-124882] was tested. Which “% Inhibition” value did it give?
The value was -46.75%.

How did the “% Inhibition” value turn out when `COc1cc(C=Cc2ccc3ccccc3n2)cc(Br)c1OCC(=O)N(C)C` [TCMDC-124818] was run?
Its value is 44.47%.

For `O=c1cc(NCCCNCc2cc3ccc(Br)cc3s2)[nH]c2ccccc12` [TCMDC-140332], which “% Inhibition” value is on record?
The value was -45.39%.

Which “% Inhibition” value does the source give for `Cc1[nH]c(C)c(-c2ccc(-c3ccccc3)nc2)c(=O)c1Br` [TCMDC-136158] here?
The value was 42.67%.

For `Cc1ccc(C)c(Sc2ccc(NC(=O)CN3CCN(C(=O)c4ccco4)CC3)cc2)c1` [TCMDC-124860], which “% Inhibition” value is on record?
The value was -17.66%.

`Cc1cccc2nc(-c3ccc(-c4ccc(CNCc5cnn(-c6ccccc6)n5)cc4)cc3)[nH]c12.O=C(O)C(F)(F)F` [TCMDC-132974] was tested. Which “% Inhibition” value did it give?
The value was 25.92%.

Which “% Inhibition” value does the source give for `O=C(NCc1cccc(C(F)(F)F)c1)C(c1cc2ccccc2o1)N1CCN(C(c2ccccc2)c2ccccc2)CC1` (stereo not drawn) [TCMDC-141008] here?
The value was 8.041%.

For `O=C(Nc1cccc(-c2ccc(-c3nc4ccccc4[nH]3)s2)c1)c1ccncc1` [TCMDC-136956], which “% Inhibition” value is on record?
Its value is 6.685%.

How did the “% Inhibition” value turn out when `CCCN(Cc1nnc(-c2cccs2)o1)C(=O)CSc1nnnn1-c1cc(C)cc(C)c1` [TCMDC-125265] was run?
The value was 15.05%.

`COc1ccc2nc(C)cc(NN=Cc3ccccc3[N+](=O)[O-])c2c1` [TCMDC-142087] was tested. Which “% Inhibition” value did it give?
The value was 48.43%.

Which “% Inhibition” value does the source give for `Cc1cc(Br)c(OCCCON2C(N)=NC(N)=NC2(C)C)c(Br)c1` [TCMDC-131365] here?
The value was 37.66%.

With `CCCCCc1cc(O)c2c(c1)OC(C)(C)CC2C1=CCN(Cc2ccccc2)CC1` (stereo not drawn) [TCMDC-131335] as the molecule, how does the “% Inhibition” value read?
Its value is -27.18%.

How did the “% Inhibition” value turn out when `O=C(CCn1c2ccccc2c2ccccc21)NN=Cc1ccco1` [TCMDC-125735] was run?
The value was -6.333%.

For `CCNc1cc(C(=O)N[C@@H](Cc2ccccc2)[C@H](O)CNCc2cccc(OC)c2C)cc(N2CCCCS2(=O)=O)c1` [TCMDC-132413], which “% Inhibition” value is on record?
The value was 37.46%.

How did the “% Inhibition” value turn out when `N#CC(CC(=O)c1ccc(Cl)cc1)c1cccc(F)c1` (stereo not drawn) [TCMDC-123760] was run?
Its value is 17.52%.

How did the “% Inhibition” value turn out when `COC(=O)c1ccc(CC(C)NCC(O)c2cccc(Cl)c2Cl)cc1` (stereo not drawn) [TCMDC-131483] was run?
Its value is 20.31%.

For `CN1CCC(NCc2cccc(-c3nn(C)c4nc(NC5CCCC5)ncc34)c2)CC1` [TCMDC-134840], which “% Inhibition” value is on record?
The value was 110.3%.

`CC(C)C[C@H](NC(=O)c1cc2ccccc2s1)C(=O)N[C@H]1CCN(Cc2ccc(OCCN3CCNCC3)c3ccccc23)C1` [TCMDC-140289] was tested. Which “% Inhibition” value did it give?
The value was 107.5%.

With `CCCC[C@H](NC(=O)O[C@H](COc1ccc(OCc2ccccc2)cc1)C(C)(C)C)C(=O)C(=O)Nc1ccn[nH]1` [TCMDC-138665] as the molecule, how does the “% Inhibition” value read?
Its value is 67.01%.

For `O=C(NC1CCN(c2ccnc3ccccc23)C1)c1cccc(C(F)(F)F)c1` (stereo not drawn) [TCMDC-133580], which “% Inhibition” value is on record?
The value was -5.668%.

Which “% Inhibition” value does the source give for `CC1(C)N=C(N)N=C(N)N1OCCCCCOc1ccccc1` [TCMDC-131319] here?
Its value is -2.033%.

For `O=C(Nc1ccccc1N1CCOCC1)c1ncoc1-c1ccccc1C(F)(F)F` [TCMDC-123538], which “% Inhibition” value is on record?
The value was -21.73%.

How did the “% Inhibition” value turn out when `COc1ccc(CC2(c3ccc(F)cc3)N=C(N)N(CCCc3ccc(F)c(F)c3)C2=O)cc1` (stereo not drawn) [TCMDC-136542] was run?
The value was -2.474%.

How did the “% Inhibition” value turn out when `Cc1cc2c(cc1C(F)(F)F)N(C(=O)Nc1cc(C(=O)NC3CCN(Cc4ccccc4)C3)cc(C(F)(F)F)c1)CC2` (stereo not drawn) [TCMDC-139921] was run?
The value was 12.41%.

How did the “% Inhibition” value turn out when `CCc1c(C)c(C#N)c2nc3ccccc3n2c1NCc1ccco1` [TCMDC-124079] was run?
Its value is 78.38%.

For `O=C(Nc1cccc(-c2nc3ccccc3[nH]2)c1)c1ccc(-c2cccc([N+](=O)[O-])c2)o1` [TCMDC-125228], which “% Inhibition” value is on record?
Its value is 18.9%.

With `CCN(CCCN1CCCCC1)c1cc(C)nc(Nc2cc(C(F)(F)F)ccc2C)n1` [TCMDC-132448] as the molecule, how does the “% Inhibition” value read?
The value was 19.94%.

For `CS(=O)(=O)NCCCNCc1ccc(-c2cccc(-c3nc4ccc(C(F)(F)F)cc4[nH]3)c2)cc1` [TCMDC-133087], which “% Inhibition” value is on record?
Its value is 6.297%.

`O=C1c2ccccc2C(=O)N1c1ccc(S(=O)(=O)N2CCOCC2)cc1` [TCMDC-125740] was tested. Which “% Inhibition” value did it give?
The value was 8.047%.

`COc1ccc(OC)c2c1CCN(C)C2Cc1cccc2ccccc12` (stereo not drawn) [TCMDC-137509] was tested. Which “% Inhibition” value did it give?
Its value is 12.85%.

For `Cc1cccc2[nH]c(-c3cccc(-c4ccc(NC(=O)CC5NC(=O)c6ccccc65)cc4)c3)nc12` (stereo not drawn) [TCMDC-137094], which “% Inhibition” value is on record?
The value was -30.82%.

Which “% Inhibition” value does the source give for `Oc1ccc(-c2cncc(NCc3ccc(F)c(F)c3)c2)cc1` [TCMDC-136668] here?
The value was 23.22%.

`C[C@H]1CN(Cc2cccc(-c3cc(CNC(=O)c4cccc(CC5CCN(C)CC5)c4)ccc3F)c2)CCN1C` [TCMDC-136349] was tested. Which “% Inhibition” value did it give?
Its value is 103.8%.

For `COc1ccc(CNC2CCN(C)CC2)cc1-c1ccc(OC)c(S(=O)(=O)NCc2ccccc2)c1` [TCMDC-132249], which “% Inhibition” value is on record?
Its value is 105.1%.

How did the “% Inhibition” value turn out when `N#CCCN1CCN(Cc2cccc(-c3ccc(-c4nc5ccccc5[nH]4)s3)c2)CC1.O=C(O)C(F)(F)F` [TCMDC-133871] was run?
The value was -9.564%.

With `CCCCCN1CCCCC(NS(=O)(=O)c2ccc(C(=O)Nc3ccc(C(F)(F)F)cc3)cc2)C1` (stereo not drawn) [TCMDC-133681] as the molecule, how does the “% Inhibition” value read?
The value was -39.58%.

For `O=C(NCCOc1ccccc1)[C@H](Cc1ccccc1)Nc1ccnc(NCC2CCCCC2)n1` [TCMDC-134710], which “% Inhibition” value is on record?
The value was 2.198%.

With `CC(C)(C)NS(=O)(=O)c1cc(C(=O)N2CCC(CCN3CCC(C(=O)c4ccc(F)cc4)CC3)(c3cccc(F)c3)CC2)c(Cl)cc1F` [TCMDC-135885] as the molecule, how does the “% Inhibition” value read?
The value was 79.72%.

With `C=C(NC(=O)C1CCCCC1)C(=O)OC` [TCMDC-131685] as the molecule, how does the “% Inhibition” value read?
Its value is 0.06563%.

With `Fc1ccc(N(c2nc(-c3cc(F)cc(C(F)(F)F)c3)cs2)C2CCNCC2)cc1` [TCMDC-136656] as the molecule, how does the “% Inhibition” value read?
Its value is 103.4%.

For `CCN1CCC(N(CCCCCCCCc2ccc(C(F)(F)F)cc2)C(=O)Cn2c(CCc3cccc(F)c3F)cc(=O)c3ccccc32)CC1` [TCMDC-141376], which “% Inhibition” value is on record?
The value was 107.2%.

Which “% Inhibition” value does the source give for `CC(=O)Nc1nc(C(=O)Nc2ccc(-c3cccc(-c4nc5ccc(C(F)(F)F)cc5[nH]4)c3)cc2)cs1` [TCMDC-137129] here?
Its value is -34.14%.
